Results filed as inconclusive are left out. Activity calls are given as the source filed them. Calls follow the shape of the dose curve; as a rule, active = well fitted curve in the direction sought with a large enough effect; inconclusive = small, poorly fitted or top-dose-only effect, or another doubt; inactive = no such curve, though single readings can be large or run the other way.
Each compound was assayed against phosphoglycerate mutase (Leishmania major) (UniProt Q4Q090) (assay: qHTS Validation Assay to Find Inhibitors of Phosphoglycerate Mutase (AID 504548)). Conditions: biochemical enzyme activity; series mostly up to 57.5 µM.
Source text: NIH Molecular Libraries Probe Production Network [MLPCN]
NIH Chemical Genomics Center [NCGC]
PI Name: Malcolm Walkinshaw, University of Edinburgh
Several species of the Trypanosomatidae family of parasitic protozoans cause a spectrum of diseases throughout the tropical and subtropical world. Sleeping sickness, caused by two subspecies of Trypanosoma brucei, is endemic to areas of sub-Saharan Africa, while Chagas disease, a manifestation of Trypanosoma cruzi infection, is prevalent throughout Central and South America. In addition, many species of Leishmania are responsible for a range of cutaneous and visceral diseases, causing ulcers, destructive lesions and kalaazar, a lethal infection of the viscera. Collectively, these organisms infect 30 million people worldwide (~500 million live in endemic areas), and account for ~130,000 deaths annually. Given their debilitating and prevalent nature, trypanosomatid parasites impose a heavy medical, economic and social burden on entire populations, primarily in the developing world. The problem is further exacerbated by the fact that existing treatments have progressed little in the past 50 years, and current drugs show high toxicity and poor efficacy.
Blood-stream stages of T. brucei are entirely dependent on glycolysis as a source of ATP, and the tricarboxylic acid cycle and oxidative phosphorylation are both repressed. Glycolysis in axenically cultured T. cruzi, representing the intracellular pathogenic stage, is also essential for these parasites. […] Previous studies have shown that the glycolytic enzyme, phosphoglycerate mutase (PGAM), is a viable target for drugs to kill these parasites. […] Furthermore, the cobalt centers present within PGAM are only found in trypanosomatid and plant PGAMs, and are known to be required for activity, thereby providing an additional target. Moreover, trypanosomatid PGAMs are completely different from the enzyme that performs the same function in humans: the parasite and host enzymes share no structural or even mechanistic features; specificity is therefore unlikely to be an issue.
NCGC Assay Protocol Summary:
Briefly, 3ul of substrate buffer (all columns) are dispensed into Greiner white solid bottom 1536-well assay plates. Compounds are then transferred via Kalypsys pin tool equipped with 1536-pin array (10nl slotted pins, V&P Scientific, San Diego, CA). Following addition of compound, 1ul of Lm PGAM (1.25nM final concentration, columns […]) is added to initiate the reaction; columns 3-4 receive only TEA buffer as negative controls. The plates are then incubated at room temperature for 45 minutes. Kinase-GloPlus reagent is added (2ul) and plates incubated for 10 minutes, before being transferred to a ViewLux high-throughput CCD imager (PerkinElmer) wherein single end-point measurements of luminescence are acquired using a clear filter. All reagents are diluted in an assay buffer consisting of 100 mM TEA (pH 7.6), 5 mM MgCl2 and 0.01% Tween-20.

Sequence of phosphoglycerate mutase (Leishmania major) (Q4Q090 1-553): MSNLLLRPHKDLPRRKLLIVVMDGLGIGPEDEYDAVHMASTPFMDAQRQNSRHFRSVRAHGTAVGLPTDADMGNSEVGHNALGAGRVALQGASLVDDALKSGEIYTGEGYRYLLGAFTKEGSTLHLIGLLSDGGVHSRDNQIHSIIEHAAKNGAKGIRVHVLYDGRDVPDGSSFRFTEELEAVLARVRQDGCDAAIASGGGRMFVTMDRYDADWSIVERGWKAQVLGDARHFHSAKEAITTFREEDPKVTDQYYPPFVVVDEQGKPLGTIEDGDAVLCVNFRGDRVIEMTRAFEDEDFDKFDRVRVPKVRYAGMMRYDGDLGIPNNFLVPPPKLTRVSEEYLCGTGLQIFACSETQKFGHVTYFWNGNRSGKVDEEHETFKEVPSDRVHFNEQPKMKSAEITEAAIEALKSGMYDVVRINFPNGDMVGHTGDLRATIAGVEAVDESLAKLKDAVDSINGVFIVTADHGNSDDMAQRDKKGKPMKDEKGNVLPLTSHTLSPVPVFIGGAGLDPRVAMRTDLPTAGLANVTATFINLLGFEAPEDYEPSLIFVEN

| Structure (SMILES) | outcome |
| --- | --- |
| CC[C@H](C)C(=O)O[C@H]1CCC=C2C=C[C@H](C)[C@H](CC[C@@H]3C[C@@H](O)CC(=O)O3)[C@H]21 | inactive |
| CNCCC=C1c2ccccc2CCc2ccccc21 | inactive |
| C[C@@H]1C(=O)NC2=Nc3cccc(Cl)c3CN21 | inactive |
| COc1cc2c(cc1O)CC[C@@H]1[C@@H]2CC[C@]2(C)[C@@H](O)CC[C@@H]12 | inactive |
| CC(C)COC(=O)OCN1C(=O)CN(CCN2CC(=O)N(COC(=O)OCC(C)C)C(=O)C2)CC1=O | inactive |
| O=C(O)c1cc2cc(Cc3cccnc3)ccc2o1 | inactive |
| Oc1ccc(O)cc1 | inactive |
| C1CCc2nnnn2CC1 | inactive |
| CN1C2CCC1CC(OC(=O)c1c[nH]c3ccccc13)C2 (centres undefined) | inactive |
| CC(CCc1ccccc1)NCC(O)c1ccc(O)c(C(N)=O)c1 (centres undefined) | inactive |
| COc1cc(NS(C)(=O)=O)ccc1Nc1c2ccccc2nc2ccccc12 | inactive |
| Nc1cc(Cl)c(NC2=NCCN2)c(Cl)c1 | inactive |
| CC(C)C[C@H]1C(=O)N2CCC[C@H]2[C@]2(O)O[C@](NC(=O)[C@@H]3C=C4c5cccc6[nH]c(Br)c(c56)C[C@H]4N(C)C3)(C(C)C)C(=O)N12 | inactive |
| C[C@]12CC[C@@H]3c4ccc(O)cc4CC[C@H]3[C@@H]1CC[C@@H]2O | inactive |
| N[C@H](CO)C(=O)O | inactive |
| O=C1CCC(c2ccc(-n3ccnc3)cc2)=NN1 | inactive |
| N[C@@H](Cc1cnc[nH]1)C(=O)O | inactive |
| CCCC1O[C@@H]2C[C@H]3[C@@H]4CCC5=CC(=O)C=C[C@]5(C)[C@H]4[C@@H](O)C[C@]3(C)[C@]2(C(=O)CO)O1 (some centres undefined) | inactive |
| CNCCC(Oc1ccccc1C)c1ccccc1 (centres undefined) | inactive |
| COC(=O)[C@H]1[C@H]2C[C@H]3c4[nH]c5ccccc5c4CCN3C[C@H]2CC[C@@H]1O | inactive |
| CCCn1c(=O)[nH]c(=O)c2[nH]cnc21 | inactive |
| CC1(C)CCC(NC(=O)[C@@H](N)CCC(=O)O)CC1 | inactive |
| C[N+]1(CCCCC[N+]2(C)CCCC2)CCCC1 | inactive |
| CC(=O)O[C@H]1C[C@@H]2CC[C@@H]3[C@H](CC[C@@]4(C)[C@H]3C[C@H]([N+]3(C)CCCCC3)[C@@H]4OC(C)=O)[C@@]2(C)C[C@@H]1[N+]1(C)CCCCC1 | inactive |
